# Experimental data published in PubChem BioAssay (NCATS).
# Results filed as inconclusive are left out. Values without a mark were called inactive. The source made the active and inactive calls. Calls follow the shape of the full dose curve; tested in HEK293 reporter line.
# Assay: qHTS for Inhibitors of the Functional Ribonucleoprotein Complex (vRNP) of Lassa (LASV) Arenavirus: Viability assay - alamar blue signal for LASV Primary Screen (AID 1347083)
# Details: cell viability, alamar blue fluorescence (LASV minigenome counter-screen); series mostly up to 57.5 µM; activity change, negative = reduced viability: at the top concentration
# % is scaled to controls: 0 for no effect and ±100 for the full control effect; potency is read from the fitted curve at half-maximal effect.
# Also: nearly all actives have a fitted effect of over 80% in size.
SMILES,"activity change, negative = reduced viability",Potency
Cn1cc(C2=C(c3ccc(Cl)cc3Cl)C(=O)NC2=O)c2ccccc21,-17.4%,–
N#CNC(=NCCCCCCOc1ccc(Cl)cc1)Nc1ccncc1,–,0.0097 µM (active)
CC(C)C[C@H](NC(=O)CNC(=O)c1cc(Cl)ccc1Cl)B1OC(=O)CC(CC(=O)O)(C(=O)O)O1 (stereo not given in full),–,1.93 µM (active)
CCN(CC)CCCCNc1ncc2c(n1)N(C)C(=O)N(c1c(Cl)c(OC)cc(OC)c1Cl)C2,–,34.3 µM (active)
COc1ccc(Nc2cc(-c3cnc(N)nc3)nc(N3CCOCC3)n2)cn1,–,3.85 µM (active)
Cc1ccc2nc(NCCN)c3ncc(C)n3c2c1,–,19.3 µM (active)
Nn1nnc2ccccc21,6.42%,–
C[C@@]1(C2CCCC2)Cc2cc(OCC(=O)O)c(Cl)c(Cl)c2C1=O,-22.4%,–
CN1CCc2c(c3ccccc3n2Cc2ccc(C(=O)NO)cc2)C1,–,21.7 µM (active)
COC(=O)Nc1ccc(-c2nc(N3CCOCC3)c3cnn(C4CCN(Cc5cccnc5)CC4)c3n2)cc1,–,0.153 µM (active)
O=C1c2c(O)cc(O)cc2OC(c2ccc(O)c(O)c2)C1O (stereo not given),1.86%,–
NC/C=C\C(=O)O,-2.37%,–
CCc1ccc(/C=C2/SC(=S)NC2=O)cc1,-1.98%,–
CCCCOP(=O)(O)OCCCC,0.554% [at 115 µM],–

# Assay: qHTS for Inhibitors of the Functional Ribonucleoprotein Complex (vRNP) of Lymphocytic Choriomeningitis Arenaviruses (LCMV): Viability assay - alamar blue signal for LCMV Primary Screen (AID 1347085)
# Details: alamar blue viability counter-screen, LCMV vRNP screen cells; series mostly up to 57.5 µM; activity change, negative = lower viability: at the top concentration
SMILES,"activity change, negative = lower viability",Potency
CC1(C)CCC[C@@]2(C)C1CC[C@@](C)(O)[C@@H]2CC[C@@](C)(O)C1CO1 (stereo not given in full),-20.9%,–
COc1ccc(Cc2ccc(NC(N)=O)cc2)cc1-c1cccc(Cl)c1,–,9.68 µM (active)
O=C1NC(=O)C(=Cc2ccc(-c3ccc(F)cc3O)o2)S1,15.5%,–
Nc1nc(F)nc2c1ncn2[C@@H]1O[C@H](COP(=O)(O)O)[C@@H](O)[C@H]1O,-8.09%,–
Cc1ccc([C@@H]2O[C@H](CO)[C@@H](O)[C@H](O)[C@@H]2O)cc1Cc1ccc(-c2ccc(F)cc2)s1,–,34.3 µM (active)
OC1c2ccccc2N=C2CCCN21 (stereo not given),-28%,–
O=C1NC(=O)C(=Cc2ccc3nccnc3c2)S1,5.18% [at 24.7 µM],–
COc1cc(C(=O)O[C@H]2C/C(C)=C/CC[C@@]3(C)O[C@@H]3[C@H](O)[C@@H]2C(C)C)cc(OC)c1OC,-28.6%,–
C=CCc1ccc(O)c(-c2ccc(O)c(CC=C)c2)c1,8.2%,–
C=C1C[C@H](OC(=O)C(C)(O)CCl)C2C(=C)C(=O)O[C@@H]2C2C1C[C@H](O)[C@]2(O)CCl (stereo not given in full),-24.1%,–
COc1ccc(-c2cc(=O)c3c(OC)c(OC)c(OC)c(OC)c3o2)cc1,-0.057%,–
C[C@]12CC[C@@H]3c4ccc(O)cc4CC[C@H]3[C@H]1C[C@@H](O)[C@H]2O,–,9.68 µM (active)
COc1cc2c(cc1OC)[C@@H]1Cc3ccc(OC)c(OC)c3CN1CC2,-23.5%,–
CCS(=O)(=O)N1CC(CC#N)(n2cc(-c3ncnc4[nH]ccc34)cn2)C1,1.66%,–
C[C@]12CC[C@H]3C(=CCc4cc(O)ccc43)[C@@H]1CCC2=O,-5.77% [at 115 µM],–
OCC1OC(n2cnc3c(NCc4ccccc4O)ncnc32)C(O)C1O (stereo not given),–,4.47 µM (active)
C[C@@H]1C(=O)O[C@H]2[C@H](O)[C@@]34[C@H]5CC(C(C)(C)C)[C@]36[C@H](OC(=O)[C@H]6O)O[C@]4(C(=O)O5)[C@@]12O (stereo not given in full),28.4%,–
COc1cc2c(c(OC)c1OC)-c1ccc(OC)c(=O)cc1[C@@H](NC=O)CC2,-58.5% [at 115 µM],–
CC(=O)O[C@@]12CO[C@H]1C[C@H](O)[C@@]1(C)C(=O)[C@H](O)C3=C(C)[C@@H](OC(=O)C(O)[C@@H](NC(=O)OC(C)(C)C)c4ccccc4)C[C@@](O)([C@@H](OC(=O)c4ccccc4)[C@@H]21)C3(C)C (stereo not given in full),-90.3%,–
COc1ccc(-c2oc3cc(OC)c(O)c(OC)c3c(=O)c2OC)cc1O,-23.9%,–
CC=CC(C)=CC(C)C(=O)CC(O)CC1CC(=O)NC(=O)C1 (stereo not given),-25.8%,–
O=C(C=Cc1ccccc1O)c1ccccc1O,-25.4%,–
O=C1NC(=O)C(=Cc2ccc(-c3ccc(F)cc3)o2)S1,4.99%,–
C=CC(=O)Nc1cc(NC(=O)c2ccc(C)c(NC(=O)c3ccno3)c2)cc(C(F)(F)F)c1,-4.45%,–
CC=C(C(=CC)c1ccc(O)cc1)c1ccc(O)cc1,–,2.43 µM (active)
NS(=O)(=O)OC[C@@H]1C[C@@H](n2ccc3c(N[C@H]4CCc5ccccc54)ncnc32)C[C@H]1O,–,13.7 µM (active)
